Only some compounds are listed: those with a hit (about 9.4% of all), similar ones and a draw of the others.
Rab9 prom act: Rab9 promoter activation; Huh7 Rab9 promoter-luciferase reporter, luminescence, 24 h; Potency, µM (doses to about 9.22 µM), without a hit: top-dose activation, negative = inhibition, usual class: activators; actives 2.8% (n = 320,000); note: % of control where 0% means no effect; nearly all actives have a fitted effect of over 60% in size
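Luminescence from Amplite-detected luciferase (10 minutes, ambient) reports Rab9 promoter activation. Before that, stable Rab9-luciferase Huh7 cells (1500/well, reduced-serum OP-MEM I plus 10% FBS) were exposed to compound for 24 hours at 37C.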
ELG1 genotox: induces genotoxicity in HEK293T cells with luciferase-tagged ELG1. AID 504466. Potency, µM (titrated, usually from 46 µM), without a hit: at the top dose activity change, positive = activation, hits mostly activators. actives 1.3% (n = 330,000). HEK293T ELG1-luciferase reporter, luminescence, 16 h; note: % of control where 0% means no effect; nearly all actives have a fitted effect of over 60% in size
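Screening used a luciferase reporter fused to human ELG1 in HEK293T cells. Luminescence was read on a CCD plate imager after 16 hr exposure and 30 min ONE-Glo incubation.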
NPC1 prom act: activators of NPC1 promoter | Huh7 NPC1 promoter luciferase reporter, 24 h | Potency, µM (doses to about 9.22 µM), inactives show at the top dose activation, most hits filed as activators | actives 2.4% (n = 320,000) | AID 485313; note: % of control where 0% means no effect; nearly all actives have a fitted effect of over 60% in size
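Compounds in DMSO were transferred onto Huh7 NPC1-luciferase reporter cells pre-incubated 2 h; after 24 h at 37 °C, Amplite reagent was dispensed and luminescence recorded 10 min later.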
FLuc counter: inhibits or activates purified firefly luciferase, miR-21 counter-screen; P08659; purified FLuc, Km substrates, luminescence inhibition; Potency, µM (top dose mostly 57.5 µM), for inactives: top-dose activity change, negative = inhibition, usual class: inhibitors; actives 6.9% (n = 360,000); AID 588342;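 note: plate controls were vehicle for no effect and reference inhibitor for full effect; nearly all actives have a fitted effect of over 55% in size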
Target sequence (P08659 whole entry, looked up): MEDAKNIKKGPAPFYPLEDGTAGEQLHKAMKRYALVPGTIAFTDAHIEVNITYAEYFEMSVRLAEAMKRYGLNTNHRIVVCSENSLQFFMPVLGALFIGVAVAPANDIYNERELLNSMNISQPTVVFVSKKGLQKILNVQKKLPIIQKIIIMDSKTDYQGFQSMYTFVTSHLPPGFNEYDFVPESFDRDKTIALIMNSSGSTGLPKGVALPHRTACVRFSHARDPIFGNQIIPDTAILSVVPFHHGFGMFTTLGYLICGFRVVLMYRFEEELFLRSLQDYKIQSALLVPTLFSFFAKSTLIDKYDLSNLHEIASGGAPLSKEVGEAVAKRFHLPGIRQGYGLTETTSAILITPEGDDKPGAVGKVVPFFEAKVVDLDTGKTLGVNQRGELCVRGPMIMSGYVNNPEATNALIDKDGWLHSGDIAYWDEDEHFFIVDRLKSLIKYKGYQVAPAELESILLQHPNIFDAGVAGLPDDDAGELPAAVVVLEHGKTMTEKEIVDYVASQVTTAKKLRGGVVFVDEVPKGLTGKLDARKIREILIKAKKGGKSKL
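Purified P. pyralis luciferase, 10 nM final, with Km-level 10 uM D-luciferin and 10 uM ATP in 50 mM Tris acetate pH 7.5, 10 mM Mg acetate, 0.01% Tween-20, 0.05% BSA; 6-point qHTS titration about 60 µM downward; luminescence read.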
ELG1 DNA repair: inhibitors of ELG1-dependent DNA repair in HEK293T cells; HEK293T ELG1-luciferase reporter, luminescence, 16 h; DNA damage induced by 5-fluorouridine; Potency, µM (highest dose often 46.1 µM), for inactives: at the highest dose activity change, negative = inhibition, most hits filed as inhibitors; actives 2.3% (n = 330,000); note: % is set by controls: 0 for no effect and ±100 for the full control effect; nearly all actives have a fitted effect of over 55% in size
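In this reporter screen, reduction of luminescence relative to DMSO vehicle indicated activity. Compounds and 5-fluorouridine were added together to 2,000 cells per well, incubated for 16 hr at 37 °C, then developed with ONE-Glo.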
SMN2 splice up: increases expression of the SMN2 splice variant | HEK293 SMN2-luciferase splicing reporter, luminescence, 30-36 h | Potency, µM (doses to about 46.1 µM), for the others: top-dose activity change, positive = activation, hits mostly activators | actives 2.8% (n = 210,000) | AID 1458; note: % of control where 0% means no effect; nearly all actives have a fitted effect of over 55% in size
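qHTS luciferase splicing reporter: luminescence rises when SMN2 exon 7 is included in transfected HEK293 cells. Compound exposure lasted 30-36 h at 37C, with 4.5 mM final sodium butyrate as control, followed by a ONE-Glo read.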
Active calls of the source: *; u = inconclusive; x = no result shown. Calls come from the whole dose curve; as a rule, active = well fitted curve in the direction sought with a large enough effect; inconclusive = small, poorly fitted or top-dose-only effect, or another doubt; inactive = no such curve, though single readings can be large; an effect the other way counts as inactive or inconclusive. Potency is the fitted concentration of half-maximal effect.

SMILES	Rab9 prom act	ELG1 genotox	NPC1 prom act	FLuc counter	ELG1 DNA repair	SMN2 splice up
Oc1c(N=NC(=S)Nc2ccccc2F)c2ccccc2n1Cc1ccc(F)cc1	0.2%	-14.5%	-8.9%	-2.7%	5.17µM*	-27.8%
COc1ccc(C(=O)/C=C/Nc2cccc(C)n2)cc1OC	2µM*	u	2.24µM*	3.79µM*	u	12.6µM*
Cc1ccc2c(c1)COc1c3ccc(C(=O)N4CCCCC4)cc3nn1-2	u	u	3.16µM*	3.79µM*	u	x
CCC1=Nc2cc(C(=O)NC3CCCC3)ccc2Sc2ccc(Br)cc21	x	x	x	-7.4%	x	-27.5%
CCOC(=O)c1sc(-c2ccc(OC)cc2)cc1NC(C)=O	21.9%	3.9%	25.7%	-15.4%	u	15.8µM*
COc1cc(/C=N/NC(=S)Nc2cccc(S(=O)(=O)N(C)C)c2)ccc1O	-0.2%	0.9%	-2.5%	2.69µM*	u	20.5%
CCCCc1nc(NCCN2CCOCC2)c(C#N)c2c1COC(C)(C)C2	6.2%	1.5%	-2.8%	1.3%	11.6µM*	-8.6%
CCCn1c2ccccc2c2cnn(CC(=O)Nc3cc(OC)c(OC)c(OC)c3)c(=O)c21	x	x	x	-17.0%	x	x
CCOC(=O)c1c(C)[nH]c(C(=O)COC(=O)c2ccccc2NC(=O)c2ccco2)c1C	-0.7%	1.5%	-4.0%	-18.4%	u	-9.6%
CCOC(=O)c1sc(NC(=O)c2cc3ccccc3o2)nc1C	-17.0%	14.0%	-42.1%	2.39µM*	u	11.2µM*
COc1ccc(CNC(=O)CCc2nc(-c3ccc(C)cc3)no2)c(OC)c1	x	x	x	-3.8%	x	-3.9%
CN1CCC(=O)N([C@H](CSc2ccc(Br)cc2)c2ccccc2)CC1	u	u	u	16.9µM*	u	x
COc1ccc(C2NC(=O)N(C)C3=C2C(=O)N(c2cccc(C(=O)O)c2)C3)cc1 (configuration not stated)	x	x	x	-18.4%	x	11.3%
COc1ccc(CCNc2oc(COc3ccccc3Cl)nc2C#N)cc1OC	-0.7%	-6.4%	-1.7%	-0.3%	23.1µM*	-15.8%
Cc1cccc(NC(=O)Cn2nnc(C(=O)Nc3ccccc3Br)c2N)c1C	x	x	x	-0.5%	x	x
CC(=O)Nc1ccc(NC(=O)c2cc(-n3cnnc3)ccc2Cl)cc1	0.0%	-2.3%	-7.0%	0.0%	-14.0%	-5.7%
O=C(N/N=C/C(Br)=C/c1ccccc1)c1cc(-c2ccco2)[nH]n1	-0.9%	-2.7%	-0.3%	u	-7.7%	13.2%
O=C(CSc1ccc(-c2ccccc2)nn1)c1ccccc1	u	u	u	16.9µM*	u	u
Cn1c(=O)c2c(-c3ccccc3)n3c(c2n(C)c1=O)C(c1cccc([N+](=O)[O-])c1)Nc1ccccc1-3 (configuration not stated)	x	x	x	0.8%	x	x
Cc1ccc(C)c(-c2nc3cc(N)ccc3o2)c1	u	10.3µM*	20.2%	13.5µM*	u	11.2µM*
COC(=O)c1ccc(N/C=C/C(=O)c2ccc(OC)c(OC)c2)cc1	10.3%	u	8.8%	-18.0%	u	-10.2%
COc1ccccc1CNC(=O)c1cnn2c(C(F)F)cc(C)nc12	0.5%	0.9%	-0.7%	4.7%	23.1µM*	-38.5%
CCOC(=O)c1nc(Nc2ccc(C(=O)OCC(C)C)cc2)c2ccccc2n1	x	x	x	-3.1%	x	-11.1%

Source: PubChem BioAssay (National Center for Advancing Translational Sciences (NCATS))
